We go through 17 sequences from publication PMC8384837, “Expanding the binding specificity for RNA recognition by a PUF domain”.

Substitutions are numbered along the chain they refer to.

Holding throughout (assay): yeast three-hybrid, YBZ-1, SC-Leu-His + 0.5 mM 3-AT, 4 days
What all share (conditions): tags: N-Gal4 AD-HA kept; label: inside an RPR1-promoter hybrid RNA with tandem MS2 sites; ssRNA

One assay addresses PUM1 PUF domain R2-LWE (Homo sapiens, UniProt Q14671 828-1176, N899L;Y900W;Q903E). Summed up:
(§1)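 Each repeat of the Pumilio-1 PUF domain was randomized at its three base-contacting residues, and these libraries were co-expressed from a centromeric plasmid with matching RNA elements in strain YBZ-1. After four days on SC-Leu (input) or SC-Leu-His + 0.5 mM 3-AT (selection), the repeat regions were PCR-amplified and Illumina-sequenced. The interaction score compares variant frequency between input and selection as a log change, computed in log2 with a pseudocount of 1 for absent variants.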

Another assay deals with PUM1 PUF domain R1-KVV (Homo sapiens, UniProt Q14671 828-1176, S863K;R864V;Q867V). The method in brief: as §1
PUM1 PUF domain R1-KVV, sequence (Q14671 828-1176 S863K/R864V/Q867V): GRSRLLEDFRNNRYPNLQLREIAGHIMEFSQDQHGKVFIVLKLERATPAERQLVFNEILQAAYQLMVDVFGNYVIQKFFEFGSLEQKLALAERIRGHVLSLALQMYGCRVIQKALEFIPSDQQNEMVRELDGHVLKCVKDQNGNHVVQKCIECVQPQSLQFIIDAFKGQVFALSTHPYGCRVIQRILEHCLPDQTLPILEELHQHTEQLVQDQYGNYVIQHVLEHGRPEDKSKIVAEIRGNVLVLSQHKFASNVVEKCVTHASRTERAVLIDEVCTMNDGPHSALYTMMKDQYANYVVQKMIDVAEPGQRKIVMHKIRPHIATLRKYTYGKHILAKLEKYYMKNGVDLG
The next assay deals with PUM1 PUF domain R3-SRV (Homo sapiens, UniProt Q14671 828-1176, C935S;Q939V). Summed up: as §1
Another assay has as its target PUM1 PUF domain R3-GND (Homo sapiens, UniProt Q14671 828-1176, C935G;R936N;Q939D). The method in brief: as §1
The target in the next assay is PUM1 PUF domain R5-FRI (Homo sapiens, UniProt Q14671 828-1176, C1007F;Q1011I). Summed up: as §1
A further assay deals with PUM1 PUF domain R5-RQP (Homo sapiens, UniProt Q14671 828-1176, C1007R;R1008Q;Q1011P). The method in brief:
as §1

For a further assay, the target named is PUM1 PUF domain R5-KSS (Homo sapiens, UniProt Q14671 828-1176, C1007K;R1008S;Q1011S). Summed up: as §1
Another assay deals with T1, PUM1 PUF domain R6-AYE (Homo sapiens, UniProt Q14671 828-1176, N1043A;Q1047E).
T1 sequence: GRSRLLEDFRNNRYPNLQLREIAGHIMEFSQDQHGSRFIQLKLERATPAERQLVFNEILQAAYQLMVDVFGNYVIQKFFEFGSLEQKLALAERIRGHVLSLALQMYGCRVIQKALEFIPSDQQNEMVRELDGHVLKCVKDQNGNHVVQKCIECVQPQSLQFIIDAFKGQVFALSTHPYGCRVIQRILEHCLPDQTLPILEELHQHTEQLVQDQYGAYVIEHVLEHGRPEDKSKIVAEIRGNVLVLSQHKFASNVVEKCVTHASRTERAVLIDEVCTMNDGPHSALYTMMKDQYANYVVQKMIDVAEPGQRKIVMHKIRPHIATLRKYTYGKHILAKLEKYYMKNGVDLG
The method in brief: as §1

A further assay addresses T2, PUM1 PUF domain R6-NWI (Homo sapiens, UniProt Q14671 828-1176, Y1044W;Q1047I).
T2 sequence: T1 sequence with A216N, Y217W, E220I
The method in brief:
as §1

In the next assay the target is PUM1 PUF domain R5-LLR (Homo sapiens, UniProt Q14671 828-1176, C1007L;R1008L;Q1011R). Summed up:
as §1

The target in a further assay is PUM1 PUF domain R8-RYM (Homo sapiens, UniProt Q14671 828-1176, N1122R;Q1126M). The method in brief: as §1
A further assay deals with PUM1 PUF domain R4-NYP (Homo sapiens, UniProt Q14671 828-1176, H972Y;Q975P). Summed up:
as §1

For the next assay, the target named is PUM1 PUF domain R4-MPS (Homo sapiens, UniProt Q14671 828-1176, N971M;H972P;Q975S). Summed up: as §1
A further assay deals with PUM1 PUF domain R7-RHP (Homo sapiens, UniProt Q14671 828-1176, S1079R;N1080H;E1083P). The method in brief: as §1
Another assay deals with PUM1 PUF domain R7-EPS (Homo sapiens, UniProt Q14671 828-1176, S1079E;N1080P;E1083S). The method in brief:
as §1

In a further assay the target is PUM1 PUF domain R3-RAM (Homo sapiens, UniProt Q14671 828-1176, C935R;R936A;Q939M). The method in brief:
as §1

Another assay addresses PUM1 PUF domain R7-TVR (Homo sapiens, UniProt Q14671 828-1176, S1079T;N1080V;E1083R). The method in brief: as §1
In the next assay the target is PUM1 PUF domain R8-NWG (Homo sapiens, UniProt Q14671 828-1176, Y1123W;Q1126G). The method in brief:
as §1

The target in another assay is PUM1 PUF domain R3-VHP (Homo sapiens, UniProt Q14671 828-1176, C935V;R936H;Q939P). Summed up:
as §1

The next assay deals with T3, PUM1 PUF domain R6-GWK (Homo sapiens, UniProt Q14671 828-1176, N1043G;Y1044W;Q1047K).
T3 sequence: T1 sequence with A216G, Y217W, E220K
Summed up: as §1

Turning to “GGCUAGAACUAGUGGAUCCCCCGGCGCCCGGCGGCUCGAGCCCGGGUAAGUGUAAAAAGUCUGCAUGCCGCCGGGCGCCAUGCCUGCAGGUCGACUCUAGAAAACAUG”, in the assay with PUM1 PUF domain R2-LWE, the binding signal was 7.67 log2 enrichment (interaction score).
In the case of “GGCUAGAACUAGUGGAUCCCCCGGCGCCCGGCGGCUCGAGCCCGGGUAAGUGUAAAUCGUCUGCAUGCCGCCGGGCGCCAUGCCUGCAGGUCGACUCUAGAAAACAUG”, in the assay with PUM1 PUF domain R1-KVV, the binding signal is 5.35 log2 enrichment (interaction score).
For the sequence “GGCUAGAACUAGUGGAUCCCCCGGCGCCCGGCGGCUCGAGCCCGGGUAAGUGUAAGUAGUCUGCAUGCCGCCGGGCGCCAUGCCUGCAGGUCGACUCUAGAAAACAUG”, the binding signal is 1.79 log2 enrichment (interaction score) in the assay with PUM1 PUF domain R3-SRV and 3.15 log2 enrichment (interaction score) in the assay with PUM1 PUF domain R3-GND.
In the case of “GGCUAGAACUAGUGGAUCCCCCGGCGCCCGGCGGCUCGAGCCCGGGUAAGUGUCAAUAGUCUGCAUGCCGCCGGGCGCCAUGCCUGCAGGUCGACUCUAGAAAACAUG”, the binding signal was 2.41 log2 enrichment (interaction score) with PUM1 PUF domain R5-FRI, 4.91 log2 enrichment (interaction score) in the assay with PUM1 PUF domain R5-RQP and 3.4 log2 enrichment (interaction score) with PUM1 PUF domain R5-KSS.
For “GGCUAGAACUAGUGGAUCCCCCGGCGCCCGGCGGCUCGAGCCCGGGUAAGUGGAAAUAGUCUGCAUGCCGCCGGGCGCCAUGCCUGCAGGUCGACUCUAGAAAACAUG”, in the assay with PUM1 PUF domain R6-AYE, the binding signal was 3.94 log2 enrichment (interaction score).
Turning to “GGCUAGAACUAGUGGAUCCCCCGGCGCCCGGCGGCUCGAGCCCGGGUAAGUGAAAAUAGUCUGCAUGCCGCCGGGCGCCAUGCCUGCAGGUCGACUCUAGAAAACAUG”, the binding signal is 6.06 log2 enrichment (interaction score) with PUM1 PUF domain R6-AYE and 3.09 log2 enrichment (interaction score) with PUM1 PUF domain R6-NWI.
With “GGCUAGAACUAGUGGAUCCCCCGGCGCCCGGCGGCUCGAGCCCGGGUAAGUGUUAAUAGUCUGCAUGCCGCCGGGCGCCAUGCCUGCAGGUCGACUCUAGAAAACAUG”, the values for the binding signal with PUM1 PUF domain R5-FRI and with PUM1 PUF domain R5-LLR were 1.47 log2 enrichment (interaction score) and 2.92 log2 enrichment (interaction score), respectively.
As for “GGCUAGAACUAGUGGAUCCCCCGGCGCCCGGCGGCUCGAGCCCGGGUAAGCGUAAAUAGUCUGCAUGCCGCCGGGCGCCAUGCCUGCAGGUCGACUCUAGAAAACAUG”, the binding signal with PUM1 PUF domain R8-RYM is 4.93 log2 enrichment (interaction score).
On to “GGCUAGAACUAGUGGAUCCCCCGGCGCCCGGCGGCUCGAGCCCGGGUAAGUGUACAUAGUCUGCAUGCCGCCGGGCGCCAUGCCUGCAGGUCGACUCUAGAAAACAUG”, for which the binding signal is 2.11 log2 enrichment (interaction score) with PUM1 PUF domain R4-NYP and 2.38 log2 enrichment (interaction score) in the assay with PUM1 PUF domain R4-MPS.
For “GGCUAGAACUAGUGGAUCCCCCGGCGCCCGGCGGCUCGAGCCCGGGUAAGUGUAAAUGGUCUGCAUGCCGCCGGGCGCCAUGCCUGCAGGUCGACUCUAGAAAACAUG”, the binding signal with PUM1 PUF domain R1-KVV is 1.3 log2 enrichment (interaction score).
For the sequence “GGCUAGAACUAGUGGAUCCCCCGGCGCCCGGCGGCUCGAGCCCGGGUAAGUGUAUAUAGUCUGCAUGCCGCCGGGCGCCAUGCCUGCAGGUCGACUCUAGAAAACAUG”, the binding signal with PUM1 PUF domain R4-NYP is 2.54 log2 enrichment (interaction score).
In the case of “GGCUAGAACUAGUGGAUCCCCCGGCGCCCGGCGGCUCGAGCCCGGGUAAGUCUAAAUAGUCUGCAUGCCGCCGGGCGCCAUGCCUGCAGGUCGACUCUAGAAAACAUG”, the binding signal was 4.29 log2 enrichment (interaction score) with PUM1 PUF domain R7-RHP and 1.4 log2 enrichment (interaction score) in the assay with PUM1 PUF domain R7-EPS.
As to “GGCUAGAACUAGUGGAUCCCCCGGCGCCCGGCGGCUCGAGCCCGGGUAAGUGUAAAGAGUCUGCAUGCCGCCGGGCGCCAUGCCUGCAGGUCGACUCUAGAAAACAUG”, the binding signal with PUM1 PUF domain R2-LWE was 6.63 log2 enrichment (interaction score).
As to “GGCUAGAACUAGUGGAUCCCCCGGCGCCCGGCGGCUCGAGCCCGGGUAAGUGUAAUUAGUCUGCAUGCCGCCGGGCGCCAUGCCUGCAGGUCGACUCUAGAAAACAUG”, the binding signal with PUM1 PUF domain R3-SRV is 2.15 log2 enrichment (interaction score); in the assay with PUM1 PUF domain R3-RAM, 2.45 log2 enrichment (interaction score).
In the case of “GGCUAGAACUAGUGGAUCCCCCGGCGCCCGGCGGCUCGAGCCCGGGUAAGUGUAAAUUGUCUGCAUGCCGCCGGGCGCCAUGCCUGCAGGUCGACUCUAGAAAACAUG”, the binding signal in the assay with PUM1 PUF domain R1-KVV is 5.82 log2 enrichment (interaction score).
For “GGCUAGAACUAGUGGAUCCCCCGGCGCCCGGCGGCUCGAGCCCGGGUAAGUUUAAAUAGUCUGCAUGCCGCCGGGCGCCAUGCCUGCAGGUCGACUCUAGAAAACAUG”, the results for the binding signal with PUM1 PUF domain R7-EPS and with PUM1 PUF domain R7-TVR were 5.7 log2 enrichment (interaction score) and 4.91 log2 enrichment (interaction score), respectively.
With “GGCUAGAACUAGUGGAUCCCCCGGCGCCCGGCGGCUCGAGCCCGGGUAAGUGUAAAUAGUCUGCAUGCCGCCGGGCGCCAUGCCUGCAGGUCGACUCUAGAAAACAUG”, the binding signal is 1.55 log2 enrichment (interaction score) with PUM1 PUF domain R5-FRI; 3.93 log2 enrichment (interaction score) with PUM1 PUF domain R8-NWG; 3.02 log2 enrichment (interaction score) with PUM1 PUF domain R3-VHP; 4.67 log2 enrichment (interaction score) with PUM1 PUF domain R2-LWE; 3.25 log2 enrichment (interaction score) with PUM1 PUF domain R3-SRV; 2.21 log2 enrichment (interaction score) with PUM1 PUF domain R5-RQP. The binding signal in the assay with PUM1 PUF domain R6-GWK is 7.25 log2 enrichment (interaction score); with PUM1 PUF domain R4-MPS it was 4.59 log2 enrichment (interaction score).
